Inconclusive results are not listed. The source made the active and inactive calls. How the source made its calls, unless noted: active means hit-call score of the fitted dose curve at least 0.9, where 1 is the maximum; inconclusive means response in the unintended direction; inactive means score below 0.9.
Read-out: not listed separately
Assay: CEETOX_H295R_MTT_cell_viability: Viability Assessment in the CeeTox HT-H295R MTT Assay (AID 2283718; active means hit-call score of the fitted dose curve at least 0.9, where 1 is the maximum; inactive means score below 0.9;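 on AC50: curve fitted both ways so AC50 may mark viability loss or gain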)
Method in brief: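 Human H295R adrenal cells, prestimulated 48 h with 10 uM forskolin, were exposed 48 h to chemicals in 0.1% DMSO. Viability was measured in the same wells by MTT (0.5 mg/ml, 4 h, 37 C), absorbance 570/650 nm, as percent of controls.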

SMILES | AC50 | outcome
C=C1CC[C@H](O)C/C1=C/C=C1\CCC[C@]2(C)[C@@H]([C@H](C)/C=C/[C@H](C)C(C)C)CC[C@@H]12 | 83.4 µM (active) | 
CC=Cc1ccc(OC)c(OC)c1 |  | inactive
CCCCCCCCN1CCCC1=O | 0.882 µM (active) | 

Target: Luciferin 4-monooxygenase (Photinus pyralis) (UniProt P08659)
Sequence (P08659 whole entry, looked up): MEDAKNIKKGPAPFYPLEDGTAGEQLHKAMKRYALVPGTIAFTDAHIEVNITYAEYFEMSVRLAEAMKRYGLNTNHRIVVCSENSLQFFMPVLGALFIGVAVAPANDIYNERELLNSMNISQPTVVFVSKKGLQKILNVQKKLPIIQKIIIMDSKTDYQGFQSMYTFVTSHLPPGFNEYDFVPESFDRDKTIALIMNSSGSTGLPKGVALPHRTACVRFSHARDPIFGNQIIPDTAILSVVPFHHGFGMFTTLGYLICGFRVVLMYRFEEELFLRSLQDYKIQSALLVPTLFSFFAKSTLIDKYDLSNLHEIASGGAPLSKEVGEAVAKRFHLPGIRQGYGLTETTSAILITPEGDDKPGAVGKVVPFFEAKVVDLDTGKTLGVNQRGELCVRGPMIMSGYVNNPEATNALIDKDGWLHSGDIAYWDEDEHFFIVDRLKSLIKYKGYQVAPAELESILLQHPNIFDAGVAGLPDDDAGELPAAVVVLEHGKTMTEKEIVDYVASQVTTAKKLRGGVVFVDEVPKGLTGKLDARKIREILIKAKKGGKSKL
Assay: CCTE_Simmons_QuantiLum_inhib_2: CCTE's Firefly Luciferase Inhibition Assay, Simmons Lab (AID 2283767);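 on AC50: potency for inhibitors that lower luciferase luminescence relative to DMSO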
Method in brief: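 Eight-point titrations of each chemical, 5 nM–87.5 uM final in 0.5% DMSO, were run in three biological replicates against recombinant luciferase for 30 min at 37C. Bioluminescence signal loss, read on reagent injection, gave the inhibition endpoint.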

SMILES | outcome | AC50
CS(=O)(=O)OCCCCOS(C)(=O)=O | inactive | 
O=C(O)c1ccc(O)cc1 | inactive | 
COc1ccccc1N=Nc1c(S(=O)(=O)O)cc2cc(S(=O)(=O)O)cc(NC(C)=O)c2c1O |  | 13.8 µM (active)
O=c1c(O)c(-c2ccc(O)cc2)oc2cc(O)cc(O)c12 |  | 34.3 µM (active)
O=C(O)CCCCCCCCC(=O)O | inactive | 
Cc1cc(S(=O)(=O)O)ccc1N=Nc1c(O)ccc2ccccc12 |  | 27.8 µM (active)
COc1ccc(N=Nc2cc(C)c(N=Nc3ccc(S(=O)(=O)O)cc3)cc2OC)cc1 |  | 53.8 µM (active)
CCCCCCCCc1ccc(S(=O)(=O)O)cc1 | inactive | 
[O-]n1ccccc1=S.[O-]n1ccccc1=S.[Zn+2] | inactive | 
CCCCCCCCC=CCCCCCCCC1=NCCN1CCO | inactive | 
CC(CN=Cc1ccccc1O)N=Cc1ccccc1O (stereo not drawn) | inactive | 
CCCCC(CC)COC(=O)c1ccc(O)cc1 (stereo not drawn) | inactive | 
CCc1cc(C(C)(C)C)c(O)c(C(C)(C)C)c1 | inactive | 
CCOC(=O)c1ccc(N)cc1 | inactive | 
CCc1cc(Cc2cc(CC)cc(C(C)(C)C)c2O)c(O)c(C(C)(C)C)c1 | inactive | 
O=C(Nc1ccc2c(O)c(N=Nc3ccc(N=Nc4ccc(S(=O)(=O)O)cc4)cc3)c(S(=O)(=O)O)cc2c1)c1ccccc1 |  | 20.7 µM (active)
CC(C)CCCCCCCCCCCCCCC(=O)O | inactive | 
C=C1CC[C@H](O)C/C1=C/C=C1\CCC[C@]2(C)[C@@H]([C@H](C)/C=C/[C@H](C)C(C)C)CC[C@@H]12 | inactive | 

Tested on: not listed separately
Assay: ACEA_AR_agonist_AUC_viability: ACEA Biosciences xCELLigence Real-Time Cell Analysis on Androgen Receptor Agonism for Viability (AID 2283775);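 on AC50: viability read 80 hours after compound addition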
Method in brief: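 Viability endpoint from xCELLigence impedance in 22Rv1 prostate cells at 80 h. Eight-point series, 100 uM maximum final.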

SMILES | outcome | AC50
CS(=O)(=O)OCCCCOS(C)(=O)=O | inactive | 
O=C(O)c1ccc(O)cc1 | inactive | 
COc1ccccc1N=Nc1c(S(=O)(=O)O)cc2cc(S(=O)(=O)O)cc(NC(C)=O)c2c1O | inactive | 
Nc1ccc(N)c2c1C(=O)c1ccccc1C2=O |  | 9.05 µM (active)
CC1(C)C(=O)N(Cl)C(=O)N1Br | inactive | 
O=c1c(O)c(-c2ccc(O)cc2)oc2cc(O)cc(O)c12 | inactive | 
O=C(O)CCCCCCCCC(=O)O |  | 2.76 µM (active)
OCc1cccc(Oc2ccccc2)c1 | inactive | 
CCOC(=O)[C@@H](C)Oc1ccc(Oc2nc3ccc(Cl)cc3o2)cc1 |  | 5.36 µM (active)
Cc1cc(=O)oc2cc(N(C)C)ccc12 | inactive | 
Cc1cc(S(=O)(=O)O)ccc1N=Nc1c(O)ccc2ccccc12 | inactive | 
CCCCCCCCc1ccc(S(=O)(=O)O)cc1 | inactive | 
[O-]n1ccccc1=S.[O-]n1ccccc1=S.[Zn+2] |  | 11.8 µM (active)
CCCCCCCCC=CCCCCCCCC1=NCCN1CCO | inactive | 
CC(CN=Cc1ccccc1O)N=Cc1ccccc1O (stereo not drawn) |  | 6.64 µM (active)
CCCCC(CC)COC(=O)c1ccc(O)cc1 (stereo not drawn) | inactive | 
CCc1cc(C(C)(C)C)c(O)c(C(C)(C)C)c1 | inactive | 
CCOC(=O)c1ccc(N)cc1 | inactive | 
BrCc1cccc(Oc2ccccc2)c1 | inactive | 
CCc1cc(Cc2cc(CC)cc(C(C)(C)C)c2O)c(O)c(C(C)(C)C)c1 |  | 24.3 µM (active)
O=C(Nc1ccc2c(O)c(N=Nc3ccc(N=Nc4ccc(S(=O)(=O)O)cc4)cc3)c(S(=O)(=O)O)cc2c1)c1ccccc1 | inactive | 
CC(C)CCCCCCCCCCCCCCC(=O)O | inactive | 
C=C1CC[C@H](O)C/C1=C/C=C1\CCC[C@]2(C)[C@@H]([C@H](C)/C=C/[C@H](C)C(C)C)CC[C@@H]12 | inactive | 

Tested on: not listed separately
Assay: ACEA_AR_antagonist_AUC_viability: ACEA Biosciences xCELLigence Real-Time Cell Analysis on Androgen Receptor Antagonism for Viability (AID 2283776);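 further: area under impedance growth curve at 80 h after dosing as viability; hits lower the growth signal relative to DMSO meaning cytotoxicity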
Method in brief: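 22Rv1 human prostate cancer cells were seeded on electrode plates, monitored overnight, then exposed to eight 1:4 dilutions from 100 uM final. Impedance-based growth kinetics at 80 h gave an AUC viability endpoint normalized to DMSO.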

SMILES | outcome | AC50
CS(=O)(=O)OCCCCOS(C)(=O)=O | inactive | 
O=C(O)c1ccc(O)cc1 | inactive | 
COc1ccccc1N=Nc1c(S(=O)(=O)O)cc2cc(S(=O)(=O)O)cc(NC(C)=O)c2c1O | inactive | 
Nc1ccc(N)c2c1C(=O)c1ccccc1C2=O |  | 12.7 µM (active)
O=c1c(O)c(-c2ccc(O)cc2)oc2cc(O)cc(O)c12 |  | 4.77 µM (active)
O=C(O)CCCCCCCCC(=O)O |  | 2.07 µM (active)
OCc1cccc(Oc2ccccc2)c1 | inactive | 
CCOC(=O)[C@@H](C)Oc1ccc(Oc2nc3ccc(Cl)cc3o2)cc1 | inactive | 
Cc1cc(=O)oc2cc(N(C)C)ccc12 |  | 0.177 µM (active)
CCCCCCCCc1ccc(S(=O)(=O)O)cc1 | inactive | 
[O-]n1ccccc1=S.[O-]n1ccccc1=S.[Zn+2] |  | 22.9 µM (active)
CCCCCCCCC=CCCCCCCCC1=NCCN1CCO | inactive | 
CC(CN=Cc1ccccc1O)N=Cc1ccccc1O (stereo not drawn) |  | 4.63 µM (active)
CCc1cc(C(C)(C)C)c(O)c(C(C)(C)C)c1 | inactive | 
CCOC(=O)c1ccc(N)cc1 | inactive | 
C=C[Si]1(C)O[Si](C)(C=C)O[Si](C)(C=C)O[Si](C)(C=C)O1 (stereo not drawn) | inactive | 
BrCc1cccc(Oc2ccccc2)c1 | inactive | 
CCc1cc(Cc2cc(CC)cc(C(C)(C)C)c2O)c(O)c(C(C)(C)C)c1 |  | 22.9 µM (active)
CC(C)CCCCCCCCCCCCCCC(=O)O | inactive | 
